Source: PubChem BioAssay (NCATS)
Inconclusive results are not listed. A number with no mark means an inactive call. Active and inactive are the calls of the source. Calls come from the whole dose curve; as a rule, active = well fitted inhibition curve with a large enough effect; inconclusive = small, poorly fitted or top-dose-only effect; inactive = no such curve, though single readings can be large or run the other way.

Biological target: Rap guanine nucleotide exchange factor 3 (Homo sapiens) (UniProt O95398)
Test: Confirmatory qHTS for antagonist of cAMP-regulated guanine nucleotide exchange factor 3 (EPAC1) (AID 1645880); note: nearly all actives have a fitted effect of over 55% in size;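 for activity, negative = inhibition: plate controls were DMSO only for no effect and full effect of the ATA control for full effect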
Settings: EPAC1 Rap1B-BODIPY-GDP exchange, fluorescence; activity, negative = inhibition: at 115 µM (top of the series)
Outline: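 Nucleotide exchange uses 100 nM EPAC1, 250 nM RAP1B-BODIPY-GDP and 50 uM GDP, with compounds in a concentration-titration series. After 5 min at room temperature, fluorescence (480 nm ex/540 nm em) is read every 5 min for 30 min. Data are normalized to control ATA and DMSO.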
Potency is the fitted concentration of half-maximal effect.

Rap guanine nucleotide exchange factor 3 (Homo sapiens), sequence (O95398 whole entry, looked up): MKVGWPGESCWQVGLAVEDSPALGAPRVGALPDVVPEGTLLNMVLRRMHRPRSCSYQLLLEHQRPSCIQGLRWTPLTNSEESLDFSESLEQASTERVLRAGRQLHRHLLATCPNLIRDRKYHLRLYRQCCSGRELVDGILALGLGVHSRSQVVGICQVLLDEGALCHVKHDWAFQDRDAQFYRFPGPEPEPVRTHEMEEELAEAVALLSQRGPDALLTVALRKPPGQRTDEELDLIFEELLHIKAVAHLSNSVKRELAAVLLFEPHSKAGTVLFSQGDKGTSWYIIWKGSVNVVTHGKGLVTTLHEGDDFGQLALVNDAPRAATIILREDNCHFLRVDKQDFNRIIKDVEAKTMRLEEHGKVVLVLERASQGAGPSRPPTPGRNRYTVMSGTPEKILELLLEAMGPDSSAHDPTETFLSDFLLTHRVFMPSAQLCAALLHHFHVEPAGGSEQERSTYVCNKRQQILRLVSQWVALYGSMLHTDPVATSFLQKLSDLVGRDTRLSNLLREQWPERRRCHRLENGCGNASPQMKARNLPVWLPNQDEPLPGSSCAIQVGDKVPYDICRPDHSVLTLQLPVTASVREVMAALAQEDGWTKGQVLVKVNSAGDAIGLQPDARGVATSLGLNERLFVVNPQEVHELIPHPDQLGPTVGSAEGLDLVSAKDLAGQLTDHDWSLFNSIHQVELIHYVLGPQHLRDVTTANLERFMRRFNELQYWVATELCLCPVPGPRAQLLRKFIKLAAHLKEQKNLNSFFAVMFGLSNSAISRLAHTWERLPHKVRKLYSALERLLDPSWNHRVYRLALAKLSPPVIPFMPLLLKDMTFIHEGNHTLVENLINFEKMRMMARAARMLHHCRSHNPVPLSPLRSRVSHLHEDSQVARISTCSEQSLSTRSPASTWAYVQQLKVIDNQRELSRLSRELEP

Compound	activity, negative = inhibition [%]	Potency
COc1cccc(Nc2ncc3nc(-c4ccc(F)cc4)c(=O)n(CCC#N)c3n2)c1	-8.32	
C[n+]1ccc(/C=C/c2c[nH]c3ccccc23)cc1	25.8	
CCOc1ccc(C(=O)CCc2nc3ccccc3s2)cc1	-27.1	
Cc1ccc2oc(=O)n(Cc3ccc(OC(C)C)cc3)c2c1	-16.3	
CN(C)c1ncc2nc(CCc3ccccc3)c(=O)n(-c3ccccc3)c2n1	9.04	
CCOc1ccc(S(=O)(=O)Nc2cc(SCC(=O)O)c(O)c3ccccc23)cc1		67.5 µM (active)
CN1CC=C2C(C#N)=C(N)C(C#N)(C#N)C(c3ccsc3)C2C1 (stereo not given)	-0.162	
CN1CC=C2C(C#N)=C(N)C(C#N)(C#N)[C@H](c3cccc(Cl)c3)C2C1 (stereo not given in full)	-17.3	
O=[N+]([O-])c1c(Nc2ccccn2)cc(Cl)c2nonc12	54.2	
COc1cccc(/C=N/NC(=O)c2[nH]nc3c2CCc2ccccc2-3)c1O		33.8 µM (active)
Cn1ccc(=Nc2ccc(NC(=O)c3ccc(N=c4ccn(C)c5ccc([N+](=O)[O-])cc45)cc3)cc2)cc1		42.6 µM (active)
COc1cccc(Nc2ncc3nc(-c4cc(F)cc(F)c4)c(=O)n(CCC#N)c3n2)c1	24.6	
COC(=O)c1cc2ccccc2n1S(=O)(=O)c1ccccc1	-12.5	
Cc1cc(/C=C2\SC(=S)N(Cc3ccco3)C2=O)c(C)n1-c1cccnc1	44.1	
CCCCN1C(=O)/C(=C/C=C2/CC(C)(C)CN2C)SC1=S	9.26	
COc1cccc(/C(O)=C/c2nc3ccc(C(=O)NCCc4ccc(Cl)cc4)cc3[nH]c2=O)c1	5.57	
CCOCCCNc1nc2c(C)cccn2c(=O)c1/C=C1\SC(=S)N(CC(C)C)C1=O	-12	
CN1c2ccccc2C(C)(C)C12C=Nc1c(cc(N3CCOCC3)c3ccccc13)O2 (stereo not given)	-20	
CCOc1ccc(-c2nn(-c3ccccc3)cc2/C=C2\SC(=S)N(C3CCS(=O)(=O)C3)C2=O)cc1 (stereo not given)	18.3	
COC(=O)c1ccccc1-c1c2ccc(=N)cc-2oc2cc(N)ccc12	-32.4	

Compound	activity, negative = inhibition [%]	Potency
Cc1c2ccccc2nc2c(F)c(NCCO)c(F)c(F)c12	-32.9	
CC[n+]1c(/C=C/C=C/N(C(C)=O)c2ccccc2)sc2ccccc21		84.9 µM (active)
CC(=O)N1CCC2(CCCN(c3ccc(-c4ccccc4)cc3)C2)CC1	-8.66	
CC1CCN(C2(O)C(=O)Nc3ccc(Br)cc32)CC1 (stereo not given)	-25.2	
CC(C)(C)C1COc2ccccc2N1C(=O)c1ccccc1Cl (stereo not given)	-21.7	
O=[N+]([O-])/C=C/c1cn(Cc2ccc(Cl)cc2)c2ccccc12	-36.3	
Cc1cccc(N2CCCC2=Nc2ccc(Br)cc2C#N)c1	-21.1	
CCCCn1nnnc1C(c1cc2ccccc2o1)N1CCCCC1 (stereo not given)	-21.1	
CCNc1ncc2nc(-c3cccs3)c(=O)n(CCC#N)c2n1	9.59	
c1ccc(-c2cnn3c(-c4ccccc4)c(-c4ccccc4)nc3n2)cc1	41.7	
Cc1ccc(CNC(=O)c2cccc3c2C(=O)c2ccc(N4CCC(C)CC4)cc2S3(=O)=O)cc1	2.05	
O=c1c(/C=C(\O)c2ccccc2)nc2ccccc2n1-c1ccccc1	44.5	
COc1cccc(Nc2nnc(-c3cc4ccc(O)cc4oc3=O)s2)c1	-29.5	
O=C1OC(c2ccccc2)(c2ccccc2)c2ccccc21	-14.4	
O=C(OCCN1C(=O)c2cccc3c(N4CCOCC4)ccc(c23)C1=O)c1ccc(Cl)cc1Cl	205	
Fc1ccc(Nc2cncc(-c3ccsc3)c2)cc1Cl		75.7 µM (active)
COc1cc2c3nnc(-c4ccc(F)cc4)c-3cn(Cc3cccc(C)c3)c2cc1OC	30.2	
c1ccc(Oc2nc(-c3cccnc3)nc3ccccc23)cc1	-22.2	
Cc1ccc2c(c1)N(Cc1cccc(F)c1)C(=O)C(C)O2 (stereo not given)	-13.8	
O=C(O)c1ccc(COc2ccccc2/C=C2/NC(=O)N(c3cccc(Cl)c3)C2=O)cc1		37.9 µM (active)

Biological target: Rap guanine nucleotide exchange factor 4 (Homo sapiens) (UniProt Q8WZA2)
Test: Confirmatory qHTS for antagonist of cAMP-regulated guanine nucleotide exchange factor 4 (EPAC2) (AID 1645885); note: nearly all actives have a fitted effect of over 25% in size; for activity change, negative = inhibition: % is set by controls: 0 for no effect and ±100 for the full control effect
Settings: EPAC2 Rap1B-BODIPY-GDP exchange fluorescence, biochemical; series mostly up to 12.7 µM; activity change, negative = inhibition: at the top concentration

Rap guanine nucleotide exchange factor 4 (Homo sapiens), sequence (Q8WZA2 whole entry, looked up): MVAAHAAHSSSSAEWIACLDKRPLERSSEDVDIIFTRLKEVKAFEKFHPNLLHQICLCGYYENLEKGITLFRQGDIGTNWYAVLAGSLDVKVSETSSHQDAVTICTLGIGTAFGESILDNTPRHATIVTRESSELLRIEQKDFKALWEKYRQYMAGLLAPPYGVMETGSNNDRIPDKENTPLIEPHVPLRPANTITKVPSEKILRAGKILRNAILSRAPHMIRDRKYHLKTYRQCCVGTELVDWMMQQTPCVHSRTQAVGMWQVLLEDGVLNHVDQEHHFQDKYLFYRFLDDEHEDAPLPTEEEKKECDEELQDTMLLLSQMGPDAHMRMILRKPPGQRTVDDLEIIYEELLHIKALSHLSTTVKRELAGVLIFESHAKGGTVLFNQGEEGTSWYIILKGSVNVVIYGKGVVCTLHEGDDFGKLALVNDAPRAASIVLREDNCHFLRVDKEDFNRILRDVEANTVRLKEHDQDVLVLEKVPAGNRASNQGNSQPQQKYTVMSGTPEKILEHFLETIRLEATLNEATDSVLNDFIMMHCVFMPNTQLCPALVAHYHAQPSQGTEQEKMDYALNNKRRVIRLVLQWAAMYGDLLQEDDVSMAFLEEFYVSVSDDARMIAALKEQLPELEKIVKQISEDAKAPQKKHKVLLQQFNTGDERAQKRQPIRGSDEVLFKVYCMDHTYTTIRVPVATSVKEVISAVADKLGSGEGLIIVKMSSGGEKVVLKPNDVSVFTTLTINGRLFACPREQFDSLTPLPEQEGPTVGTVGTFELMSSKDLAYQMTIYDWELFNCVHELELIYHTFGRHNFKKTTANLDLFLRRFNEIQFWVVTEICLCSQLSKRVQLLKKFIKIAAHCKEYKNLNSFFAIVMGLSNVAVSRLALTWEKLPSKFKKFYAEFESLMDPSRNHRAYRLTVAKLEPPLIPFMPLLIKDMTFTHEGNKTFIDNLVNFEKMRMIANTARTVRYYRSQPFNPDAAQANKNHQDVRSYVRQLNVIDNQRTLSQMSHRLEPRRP

Compound	activity change, negative = inhibition	Potency
COc1cccc(Nc2ncc3nc(-c4ccc(F)cc4)c(=O)n(CCC#N)c3n2)c1	15.4% [at 114 µM]	
CN(C)c1ncc2nc(CCc3ccccc3)c(=O)n(-c3ccccc3)c2n1	24.2% [at 114 µM]	
COc1cccc(/C=N/NC(=O)c2[nH]nc3c2CCc2ccccc2-3)c1O	110% [at 114 µM]	
Cn1ccc(=Nc2ccc(NC(=O)c3ccc(N=c4ccn(C)c5ccc([N+](=O)[O-])cc45)cc3)cc2)cc1		16.9 µM (active)
COc1cccc(Nc2ncc3nc(-c4cc(F)cc(F)c4)c(=O)n(CCC#N)c3n2)c1	31.6% [at 114 µM]	
Cc1cc(/C=C2\SC(=S)N(Cc3ccco3)C2=O)c(C)n1-c1cccnc1		84.9 µM (active)
COc1cccc(/C(O)=C/c2nc3ccc(C(=O)NCCc4ccc(Cl)cc4)cc3[nH]c2=O)c1	-8.91% [at 114 µM]	
Cc1c2ccccc2nc2c(F)c(NCCO)c(F)c(F)c12	13.3% [at 114 µM]	
CC(=O)N1CCC2(CCCN(c3ccc(-c4ccccc4)cc3)C2)CC1	-3.87% [at 114 µM]	
CC(C)(C)C1COc2ccccc2N1C(=O)c1ccccc1Cl (stereo not given)		30.1 µM (active)
CCNc1ncc2nc(-c3cccs3)c(=O)n(CCC#N)c2n1	72.5% [at 114 µM]	
c1ccc(-c2cnn3c(-c4ccccc4)c(-c4ccccc4)nc3n2)cc1	29.4% [at 114 µM]	
Cc1ccc(CNC(=O)c2cccc3c2C(=O)c2ccc(N4CCC(C)CC4)cc2S3(=O)=O)cc1	5.04%	
O=c1c(/C=C(\O)c2ccccc2)nc2ccccc2n1-c1ccccc1	-6.96%	
O=C(OCCN1C(=O)c2cccc3c(N4CCOCC4)ccc(c23)C1=O)c1ccc(Cl)cc1Cl	49.6%	
